Values joined by “and” are separate entries in the source; they are usually repeats but may differ in a detail not shown here. Equal entries are not always repeated. Records with an inconclusive call do not appear. Where a call stands in place of a potency, no number is given. Active and inactive are the calls of the source. The call rests on the fitted dose curve.
Potency means the concentration at half of the fitted maximal effect.

The test can be described thus: qHTS assay for small molecule agonists of the p53 signaling pathway - cell viability (AID 651633). Further: nearly all actives have a fitted effect of over 30% in size. The settings on record: p53RE-bla HCT-116 viability, ATP luminescence, 16 h; series mostly up to 83.3 µM. The source says:
National Center for Advancing Translational Sciences [NCATS]
NIH Chemical Genomics Center [NCGC]
U.S. Environmental Protection Agency [EPA]
National Institutes of Environmental Health Sciences [NIEHS]
National Toxicology Program [NTP]
U.S. Food and Drug Administration [FDA]
p53, a tumor suppressor protein, is activated following cellular insult, including DNA damage and other cellular stresses. The activation of p53 regulates cell fate by inducing DNA repair, cell cycle arrest, apoptosis, or cellular senescence. The activation of p53, therefore, is a good indicator of DNA damage and other cellular stresses. […] The activation of the reporter gene under culture conditions can be detected by fluorescence intensity. This cell line was used to screen the Tox21 compound library in a 1536-well plate format and to identify agonists that activate the p53 signaling pathway.
Tox21 Assay Protocol Summary:
The p53RE-bla cells were dispensed at 4,000 cells/5 ul/well in 1536-well black wall/clear bottom plates using a Multidrop dispenser. After the assay plates were incubated at a 37 C/5% CO2 incubator for 5 hours, 23 nL of compounds dissolved in DMSO, positive controls or DMSO only was transferred to the assay plate by a pin tool. The plates were incubated at 37 C for 16 hours. After 1 uL of LiveBLAzerTM B/G FRET substrate was added using a Flying Reagent Dispenser, the plates were incubated at room temperature for 2 hours, and fluorescence intensity was measured by an Envision plate reader.
For cell viability readout that measures cytotoxicity, 4 ul/well of CellTiter-Glo reagent was added into the assay plates using a Flying Reagent Dispenser. After 30 min incubation at room temperature, the luminescence intensity in the plates was measured using a ViewLux plate reader.
In the case of `Cc1onc(-c2c(F)cccc2Cl)c1C(=O)N[C@@H]1C(=O)N2[C@@H]1SC(C)(C)[C@@H]2C(=O)O`, the Potency entry is “inactive”.

Turning to `CC1(C)CCC(NC(=O)[C@@H](N)CCC(=O)O)CC1`, the Potency entry was “inactive”.

On to `CN1[C@@H](CC(=O)c2ccccc2)CCC[C@H]1C[C@H](O)c1ccccc1`, for which the Potency result was “inactive”.

With `O=P(O)(O)C(O)(Cn1ccnc1)P(=O)(O)O`, the Potency entry was “inactive”.

As for `CC(=O)N[C@@H](C=O)[C@H](O)[C@H](O)[C@@H](O)CO`, the Potency result was “inactive”.

As for `O=C1OC(=O)c2cc(-c3ccc4c(c3)C(=O)OC4=O)ccc21`, the Potency result is “inactive”.

For the molecule `CC(C)(COP(=O)(O)OP(=O)(O)OC[C@H]1O[C@@H](n2cnc3c(N)ncnc32)[C@H](O)[C@@H]1OP(=O)(O)O)C(O)C(=O)NCCC(=O)NCCS` (stereo not given in full), the Potency entry is “inactive”.

Regarding `Oc1ccc(Cl)cc1C1CCCC1`, the Potency entry was “inactive”.

`CC12CCC(C[N+](C)(CCC[N+](C)(C)C)C1)C2(C)C` (stereo not given): the Potency entry is “inactive”.

As for `CN=C(N)NCCC[C@H](N)C(=O)O`, the Potency entry is “inactive”.

In the case of `CC(=O)NC[C@H]1CN(c2ccc(N3CCOCC3)c(F)c2)C(=O)O1`, the Potency entry was “inactive”.

`CC(C)[N+]1(C)[C@@H]2CC[C@H]1CC(OC(=O)C(CO)c1ccccc1)C2` (stereo not given in full): the Potency result was “inactive”.

For `OCC1(CO)COC(C(Cl)(Cl)Cl)OC1`, the Potency entry was “inactive”.

For the molecule `N[C@@H](Cc1ccc(O)c(O)c1)C(=O)O`, the Potency entry is “inactive”.

In the case of `CC[C@H]1OC(=O)C[C@@H](O)[C@H](C)[C@@H](O[C@@H]2O[C@H](C)[C@@H](O[C@H]3C[C@@](C)(O)[C@@H](O)[C@H](C)O3)[C@H](N(C)C)[C@H]2O)[C@@H](CC=O)C[C@@H](C)C(=O)/C=C/C(C)=C/[C@@H]1CO[C@@H]1O[C@H](C)[C@@H](O)[C@@H](OC)[C@H]1OC`, the Potency result was “inactive”.

Regarding `CC[C@H]1OC(=O)[C@H](C)C(=O)[C@H](C)[C@@H](O[C@@H]2O[C@H](C)C[C@H](N(C)C)[C@H]2O)[C@](C)(OC)C[C@@H](C)C(=O)[C@H](C)[C@H]2N(CCCCn3cnc(-c4cccnc4)c3)C(=O)O[C@]12C`, the Potency result is “inactive”.

In the case of `Cc1cc(=O)c(C(=O)N[C@@H](C(=O)N[C@@H]2C(=O)N3C(C(=O)O)=C(CSc4nnnn4C)CS[C@H]23)c2ccc(O)cc2)c[nH]1`, the Potency result was “inactive”.

For the molecule `c1ccc2c(c1)OCC(CN1CCCCC1)O2` (stereo not given), the Potency result is “inactive”.

For the molecule `C=CC[N@@+]12CC[C@@]34c5ccccc5N5/C=C6/[C@H]7C[C@H]8[C@@]9(CC[N@@+]8(CC=C)C/C7=C/CO)c7ccccc7N(/C=C(/[C@@H](C[C@@H]31)/C(=C\CO)C2)[C@H]54)[C@@H]69`, the Potency result was “inactive”.

As for `COc1ccc(/C=C/C(=O)Nc2ccccc2C(=O)O)cc1OC`, the Potency result was “inactive”.

Turning to `C=N[C@@H](C(=O)N[C@@H]1C(=O)N2[C@@H]1SC(C)(C)[C@@H]2C(=O)O)c1ccccc1`, the Potency entry was “inactive”.

Regarding `CCSCC`, the Potency entry is “inactive”.

In the case of `CN1CCN(c2ccccc2/C=C2\SCCN(c3ccc(Cl)c(Cl)c3)C2=O)CC1`, the Potency was 61.1 µM (active).

Turning to `c1ccc2cc3c4ccccc4c4ccccc4c3cc2c1`, the Potency entry is “inactive”.

With `C=CC1=C(C(=O)O)N2C(=O)[C@@H](NC(=O)/C(=N\O)c3csc(N)n3)[C@H]2SC1` (stereo in doubt), the Potency entry was “inactive”.

In the case of `O=C1CCCCCCCCCCCCCC1`, the Potency result was “inactive”.

Regarding `CCC(=O)OC(OP(=O)(CCCCc1ccccc1)CC(=O)N1C[C@H](C2CCCCC2)C[C@H]1C(=O)O)C(C)C` (stereo not given in full), the Potency result was “inactive”.

As to `CCC(NC(C)C)C(O)c1ccc(O)c(O)c1` (stereo not given), the Potency entry was “inactive”.

Regarding `C[N+]1(CCCCC[N+]2(C)CCCC2)CCCC1`, the Potency result was “inactive”.

Take `C[C@H](O)CN(C)C`: the Potency result is “inactive”.

In the case of `C[C@H]1O[C@@H](O[C@H]2CC[C@@]3(C)[C@H](CC[C@@H]4[C@@H]3C[C@@H](O)[C@]3(C)[C@@H](C5=CC(=O)OC5)CC[C@]43O)C2)C[C@H](O)[C@@H]1O[C@H]1C[C@H](O)[C@H](O[C@H]2C[C@H](O)[C@H](O[C@@H]3O[C@H](CO)[C@@H](O)[C@H](O)[C@H]3O)[C@@H](C)O2)[C@@H](C)O1`, the Potency is 0.168 µM (active).

Regarding `CN[C@@H]1[C@@H](O[C@H]2O[C@H](CO)[C@@H](N)[C@H](O)[C@H]2O)O[C@H]2C[C@@H](N)[C@@H](O[C@H]3[C@H](O)[C@@H](O)[C@H](N)C[C@@H]3N)O[C@@H]2[C@@H]1O`, the Potency entry was “inactive”.

Turning to `CC(C)=CCC/C(C)=C/CC/C(C)=C/CC/C=C(\C)CC/C=C(\C)CCC=C(C)C`, the Potency entry was “inactive”.

For the molecule `CON=C1C[C@]2(C[C@@H]3C[C@@H](C/C=C(\C)C[C@@H](C)/C=C/C=C4\CO[C@@H]5[C@H](O)C(C)=C[C@@H](C(=O)O3)[C@]45O)O2)O[C@H](/C(C)=C/C(C)C)[C@H]1C`, the Potency is 11.9 µM (active) and 8.41 µM (active).

As for `O=C1c2c(O)cccc2[C@H]([C@@H]2O[C@H](CO)[C@@H](O)[C@H](O)[C@H]2O)c2cc(CO)cc(O)c21`, the Potency entry was “inactive”.

Regarding `CCCCCCCCCCCCCC(=O)OCC(COP(=O)([O-])OCC[N+](C)(C)C)OC(=O)CCCCCCCCCCCCC` (stereo not given), the Potency result was “inactive”.

With `CCOc1cc(CC(=O)N[C@@H](CC(C)C)c2ccccc2N2CCCCC2)ccc1C(=O)O`, the Potency entry is “inactive”.

As to `CSCCC(N)C(=O)O` (stereo not given), the Potency entry was “inactive”.

`CC(C)CCC[C@@H](C)[C@H]1CC[C@H]2[C@@H]3CC=C4C[C@@H](O)CC[C@]4(C)[C@H]3CC[C@]12C`: the Potency entry was “inactive”.

Turning to `COc1cc(NS(C)(=O)=O)ccc1Nc1c2ccccc2nc2ccccc12`, the Potency was 18.8 µM (active).

The values above are taken from PubChem BioAssay (Tox21).
